Measurements: PubChem BioAssay (NCI)
“And” between values parts separate entries of the source, which are not always exact repeats. Equal entries are not always repeated. The panel holds about 79,000 compounds, 15% with a hit somewhere; the sample as a whole holds those more often. A number with no mark means an inactive call. The source made the active and inactive calls. No stated cut-off is given here; in the data, active means growth inhibition above about 70%; inactive means the rest.

Assay: NCI Yeast Anticancer Drug Screen. Data for the rad50 strain (AID 155);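 further: 0% = growth of vehicle-only cultures of the same strain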
Conditions: S. cerevisiae rad50 strain growth inhibition; at 50.0 µM; stronger effect = higher value
Outline: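 A DNA repair-deficient yeast mutant serves as the test organism; compound-induced growth inhibition is calculated against vehicle-treated cells.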
With `O=C(NCCc1ccc([N+](=O)[O-])cc1)c1ccc(S(=O)(=O)F)cc1` the growth inhibition was 1.9%.
For `CCN(CC)C(=S)SCc1ccccc1OC(=O)NC`, the growth inhibition was -4.35%.
`C[C@]12Cc3sc(N)nc3C[C@@H]1CC[C@@H]1[C@@H]2CC[C@@]2(C)[C@H]1CC[C@]2(C)O` showed a growth inhibition of -21.5%.
Work on `COc1cc(N=Nc2cccc(C(=O)O)c2)ccc1N(CCCl)CCCl` yielded a growth inhibition of -12.4%.
For `CC1(CCl)COP(=O)(NN)OC1` (configuration not stated), the growth inhibition was 3.95%.
Molecule `O=C(c1ccc([N+](=O)[O-])cc1)C1NC1c1ccccc1` (configuration not stated) has a growth inhibition of -24.2%.
`O=C([O-])C(F)(F)C(F)(F)F.[C-]#[O+].[C-]#[O+].[C-]#[O+].[C-]#[O+].[C-]#[O+].[Mn]` gave a growth inhibition of -8%.
For `CCCCC1(C(C)C)C(=O)NC(=O)N(C)C1=O` (configuration not stated), the growth inhibition was -5.55%.
In the case of `O=C(O)CN(CCN(CC(=O)O)CC(=O)O)CC(=O)O.[Cl][Pd][Cl]`, the growth inhibition is reported as 41.7%.
For `O=C(COc1ccc(Cl)c(Cl)c1)Nc1ccc[n+](Cc2ccc(S(=O)(=O)F)cc2Cl)c1`, the growth inhibition was 52.5%.
Molecule `[C-]#[O+].[C-]#[O+].[Ni].c1ccc([PH+](CC[PH+](c2ccccc2)c2ccccc2)CC[PH+](c2ccccc2)c2ccccc2)cc1` has a growth inhibition of -23.4%.
`CCOP(=O)(OCC)/C(C#N)=C(\C)c1ccco1` gave a growth inhibition of -26.4%.
Work on `Cc1cc2[nH]c3c(C#N)c(OC(=O)N(C)C)c(C)c(=O)n3c2cc1C` yielded a growth inhibition of 37.3%.
`CC(=O)[O][Pb]([CH3])([CH3])[CH3]` gave a growth inhibition of -28%.
Work on `O=C(N1CCCC1)C1(c2cccc(Cl)c2)CCNCC1` yielded a growth inhibition of -26.1%.
Work on `CC1=CC(C(=O)O)P(C)(=O)C1` (configuration not stated) yielded a growth inhibition of -0.9%.
For `O=C(c1ccccc1)C1C(C(=O)c2ccccc2)N1Cc1ccccc1` (configuration not stated), the growth inhibition was 5% and 21.4%.
Work on `O=S1(=O)c2ccccc2-c2ccccc21` yielded a growth inhibition of -5%.
With `CC(=O)CC1(OC(=O)C2C(C=C(C)C)C2(C)C)C(=O)Nc2ccccc21` (configuration not stated) the growth inhibition was 40.5%.
With `CC1(C)N=C(N)N=C(N)N1c1ccc(CCc2cccc(Cl)c2S(=O)(=O)F)c(Cl)c1` the growth inhibition was 99.5% (active).
Molecule `CN(C)P(N)(=S)N(C)C` has a growth inhibition of -2.75%.
`CC(C)CCON=C(N)N` gave a growth inhibition of -23.8%.

Assay: NCI Yeast Anticancer Drug Screen. Data for the mec2-1 strain (AID 157)
Conditions: S. cerevisiae mec2-1 strain, at 50.0 µM, stronger effect = higher value
Outline: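 mec2-1 yeast strain, carrying an alteration in DNA damage repair or cell cycle control, was exposed to compounds; growth inhibition was measured relative to vehicle-treated controls.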
With `ClCCN(CCCl)c1ccc(C2=Nc3cccc4cccc(c34)N2)cc1` the growth inhibition was 9.8%.
For `COc1cc(Cl)c(OP(=O)(OC)OC)cc1Cl`, the growth inhibition was 9.4%.
Work on `c1ccc(CC[n+]2cccc3ccccc32)cc1` yielded a growth inhibition of 11.2%.
Molecule `CCC1(C(C)c2ccccc2)C(=O)NC(=O)NC1=O` (configuration not stated) has a growth inhibition of 6.1%.
Work on `CCCCCCOC(=O)c1ccccc1C(=O)OCCCCCC` yielded a growth inhibition of -1.75%.
In the case of `S=C=Nc1ccccn1`, the growth inhibition is reported as 3.35%.
In the case of `O=C(CF)[O][Sb]([O]C(=O)CF)([c]1ccccc1)([c]1ccccc1)[c]1ccccc1`, the growth inhibition is reported as 19.9%.
`O=C1C=C2c3ccccc3CC(C(=O)O)C2CC1` (configuration not stated) showed a growth inhibition of -14.2%.
Molecule `Cc1ccc(NC2=NCCS2)cc1Cl` has a growth inhibition of 7.15%.
`Nc1ccc([As](O)O)c(C(=O)O)c1` showed a growth inhibition of -24.1%.
In the case of `CC(=O)OCC12CCC(C)=CC1OC1C(N(C)C)C(O)C2(C)C12CO2` (configuration not stated), the growth inhibition is reported as 49.6%.
For `O=NNc1ccc(Br)cn1`, the growth inhibition was -6.25%.
In the case of `COc1ccc2c3c1O[C@H]1C(Br)C=C[C@H]4[C@@H](C2)N(C)CC[C@]314` (some centres not stated), the growth inhibition is reported as -15.8%.
`N=C(N)SCc1ccc(Cl)c(Cl)c1` (tested in a mixture with another compound) gave a growth inhibition of 10.8%.
For `C=CC[As](=O)(O)c1ccccc1Cl`, the growth inhibition was 99.5% (active).
For `CN(C)S(=O)(=O)N(SC(F)(Cl)Cl)c1ccccc1`, the growth inhibition was 99.5% (active).
In the case of `O=NNc1cnccn1`, the growth inhibition is reported as -23.9% and 1.5%.
`CCC[CH2][Sn]1([CH2]CCC)[O]C(=O)CN=C(C)c2ccccc2[O]1` gave a growth inhibition of 9.85%.
Molecule `O=C(NCCc1ccc([N+](=O)[O-])cc1)c1ccc(S(=O)(=O)F)cc1` has a growth inhibition of 12.7%.
In the case of `CCN(CC)C(=S)SCc1ccccc1OC(=O)NC`, the growth inhibition is reported as -8.6%.
`C[C@]12Cc3sc(N)nc3C[C@@H]1CC[C@@H]1[C@@H]2CC[C@@]2(C)[C@H]1CC[C@]2(C)O` gave a growth inhibition of -18.4%.
`COc1cc(N=Nc2cccc(C(=O)O)c2)ccc1N(CCCl)CCCl` showed a growth inhibition of -16.4%.
For `CC1(CCl)COP(=O)(NN)OC1` (configuration not stated), the growth inhibition was -3.15%.
`O=C(c1ccc([N+](=O)[O-])cc1)C1NC1c1ccccc1` (configuration not stated) gave a growth inhibition of -16.6%.
With `O=C([O-])C(F)(F)C(F)(F)F.[C-]#[O+].[C-]#[O+].[C-]#[O+].[C-]#[O+].[C-]#[O+].[Mn]` the growth inhibition was -29%.
`CCCCC1(C(C)C)C(=O)NC(=O)N(C)C1=O` (configuration not stated) showed a growth inhibition of 8.9%.
With `O=C(O)CN(CCN(CC(=O)O)CC(=O)O)CC(=O)O.[Cl][Pd][Cl]` the growth inhibition was 51.5%.
`O=C(COc1ccc(Cl)c(Cl)c1)Nc1ccc[n+](Cc2ccc(S(=O)(=O)F)cc2Cl)c1` gave a growth inhibition of 27.9%.
`[C-]#[O+].[C-]#[O+].[Ni].c1ccc([PH+](CC[PH+](c2ccccc2)c2ccccc2)CC[PH+](c2ccccc2)c2ccccc2)cc1` gave a growth inhibition of 0.4%.
Work on `CCOP(=O)(OCC)/C(C#N)=C(\C)c1ccco1` yielded a growth inhibition of -28.9%.
With `Cc1cc2[nH]c3c(C#N)c(OC(=O)N(C)C)c(C)c(=O)n3c2cc1C` the growth inhibition was 22.3%.
Work on `CC(=O)[O][Pb]([CH3])([CH3])[CH3]` yielded a growth inhibition of -35.9%.
Molecule `O=C(N1CCCC1)C1(c2cccc(Cl)c2)CCNCC1` has a growth inhibition of -53%.
Work on `CC1=CC(C(=O)O)P(C)(=O)C1` (configuration not stated) yielded a growth inhibition of -18.2%.
For `O=C(c1ccccc1)C1C(C(=O)c2ccccc2)N1Cc1ccccc1` (configuration not stated), the growth inhibition was 9.9% and 4.5%.
In the case of `O=S1(=O)c2ccccc2-c2ccccc21`, the growth inhibition is reported as -7.95%.
For `CC(=O)CC1(OC(=O)C2C(C=C(C)C)C2(C)C)C(=O)Nc2ccccc21` (configuration not stated), the growth inhibition was 16.4%.
In the case of `CC1(C)N=C(N)N=C(N)N1c1ccc(CCc2cccc(Cl)c2S(=O)(=O)F)c(Cl)c1`, the growth inhibition is reported as 99.7% (active).
In the case of `CN(C)P(N)(=S)N(C)C`, the growth inhibition is reported as -9.15%.
Molecule `CC(C)CCON=C(N)N` has a growth inhibition of -2.25%.
